# Experimental data published in the supplement of paper PMC6897291.
# Experiments:
# [1] = tested on: U-2932; experiment: growth inhibition by drug alone (1 - RLU/untreated control) (fraction); higher = stronger inhibition; settings: 177Lu-lilotomab satetraxetan 0 ug/ml
# Summary of the method: (§1)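 Compound doses on the pre-printed Selleck Cambridge Cancer Compound library plates were 10/100 nM for RIVA cells and 10/1,000 nM for U-2932 cells, seeded at 3,000 cells/well. Before seeding, cells were washed after 18 h with or without a radiolabelled anti-CD37 antibody conjugate (~600 MBq/mg; 0.5 µg/ml RIVA, 1 µg/ml U-2932). Growth inhibition was derived from RealTime-Glo luminescence relative to untreated no-drug control wells. Readings were taken daily starting on day 3, each after 1 h at 37°C, and each well's RLU was divided by the mean of 48 such wells per plate and subtracted from 1.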
# [2] = tested on: RIVA; experiment: as above; settings: 177Lu-lilotomab satetraxetan 0 ug/ml
# Summary of the method: as §1
# [3] = tested on: U-2932; experiment: growth inhibition by drug plus 177Lu-lilotomab satetraxetan (1 - RLU/untreated control) (fraction); higher = stronger inhibition; settings: 177Lu-lilotomab satetraxetan 1 ug/ml
# Summary of the method: as §1
# [4] = tested on: RIVA; experiment: as above; settings: 177Lu-lilotomab satetraxetan 0.5 ug/ml
# Summary of the method: as §1
Structure (SMILES),"growth inhibition by drug alone ([1]; 10 nM, time (day): 3)","growth inhibition by drug alone ([1]; 10 nM, time (day): 4)","growth inhibition by drug alone ([1]; 10 nM, time (day): 5)","growth inhibition by drug alone ([1]; 10 nM, time (day): 6)","growth inhibition by drug alone ([1]; 1000 nM, time (day): 3)","growth inhibition by drug alone ([1]; 1000 nM, time (day): 4)","growth inhibition by drug alone ([1]; 1000 nM, time (day): 5)","growth inhibition by drug alone ([1]; 1000 nM, time (day): 6)","growth inhibition by drug alone ([2]; 10 nM, time (day): 3)","growth inhibition by drug alone ([2]; 10 nM, time (day): 4)","growth inhibition by drug alone ([2]; 10 nM, time (day): 5)","growth inhibition by drug alone ([2]; 10 nM, time (day): 6)","growth inhibition by drug alone ([2]; 100 nM, time (day): 3)","growth inhibition by drug alone ([2]; 100 nM, time (day): 4)","growth inhibition by drug alone ([2]; 100 nM, time (day): 5)","growth inhibition by drug alone ([2]; 100 nM, time (day): 6)","growth inhibition by drug plus 177Lu-lilotomab satetraxetan ([3]; 10 nM, time (day): 3)","growth inhibition by drug plus 177Lu-lilotomab satetraxetan ([3]; 10 nM, time (day): 4)","growth inhibition by drug plus 177Lu-lilotomab satetraxetan ([3]; 10 nM, time (day): 5)","growth inhibition by drug plus 177Lu-lilotomab satetraxetan ([3]; 10 nM, time (day): 6)","growth inhibition by drug plus 177Lu-lilotomab satetraxetan ([3]; 1000 nM, time (day): 3)","growth inhibition by drug plus 177Lu-lilotomab satetraxetan ([3]; 1000 nM, time (day): 4)","growth inhibition by drug plus 177Lu-lilotomab satetraxetan ([3]; 1000 nM, time (day): 5)","growth inhibition by drug plus 177Lu-lilotomab satetraxetan ([3]; 1000 nM, time (day): 6)","growth inhibition by drug plus 177Lu-lilotomab satetraxetan ([4]; 10 nM, time (day): 3)","growth inhibition by drug plus 177Lu-lilotomab satetraxetan ([4]; 10 nM, time (day): 4)","growth inhibition by drug plus 177Lu-lilotomab satetraxetan ([4]; 10 nM, time (day): 5)","growth inhibition by drug plus 177Lu-lilotomab satetraxetan ([4]; 10 nM, time (day): 6)","growth inhibition by drug plus 177Lu-lilotomab satetraxetan ([4]; 100 nM, time (day): 3)","growth inhibition by drug plus 177Lu-lilotomab satetraxetan ([4]; 100 nM, time (day): 4)","growth inhibition by drug plus 177Lu-lilotomab satetraxetan ([4]; 100 nM, time (day): 5)","growth inhibition by drug plus 177Lu-lilotomab satetraxetan ([4]; 100 nM, time (day): 6)"
Cc1ccc(Nc2nccc(N(C)c3ccc4c(C)n(C)nc4c3)n2)cc1S(N)(=O)=O [Pazopanib],0.0671,0.059,0.0169,-0.0275,0.0873,0.113,0.0564,-0.194,0.149,0.0444,-0.0206,-0.258,0.117,0.0561,0.0246,-0.0758,0.0594,0.0779,0.0787,0.118,-0.00732,0.0799,0.0706,0.00785,0.437,0.548,0.557,0.564,0.418,0.47,0.488,0.477
O=C(O)c1ccc(-c2c[nH]c3ncc(-c4ccccc4)cc23)cc1C1CCCC1,0.092,0.0154,-0.12,-0.193,-0.0285,-0.0484,-0.0534,0.0115,–,–,–,–,–,–,–,–,-0.00975,0.0274,-0.00811,0.0111,0.129,0.173,0.227,0.339,0.472,0.539,0.552,0.565,0.343,0.471,0.488,0.51
CC1(COc2ccc3c(c2)ncn3-c2ccc3cccc(N4CCC(N)CC4)c3n2)COC1,0.0766,0.0633,0.00938,-0.0623,0.0371,0.0705,-0.00181,0.0785,0.0318,-0.0103,-0.0736,-0.123,-0.25,-0.202,-0.209,-0.254,0.0763,0.118,0.168,0.194,0.257,0.342,0.386,0.516,0.618,0.628,0.633,0.631,0.449,0.485,0.466,0.463
O=C(Nc1ccccc1-c1cn2c(CN3CCNCC3)csc2n1)c1cnc2ccccc2n1,0.102,0.0775,-0.0151,-0.0612,0.0868,0.0879,0.00704,-0.1,0.0628,0.0902,0.0591,-0.163,-0.0368,-0.02,-0.0409,-0.193,0.0225,0.0594,0.101,0.14,0.141,0.171,0.103,0.146,0.404,0.522,0.563,0.562,0.418,0.513,0.516,0.514
C[C@]12CC[C@H](O)CC1=CC[C@@H]1[C@@H]2CC[C@]2(C)C(c3cccnc3)=CC[C@@H]12 [Abiraterone (CB-7598)],0.158,0.102,-0.102,-0.0433,0.0352,-0.0224,-0.154,-0.164,–,–,–,–,–,–,–,–,0.0329,0.0754,0.164,0.196,-0.00601,0.0151,0.0665,0.163,0.487,0.574,0.591,0.595,0.305,0.41,0.407,0.425
C[C@@H]1C[C@H]2[C@@H]3CCC4=CC(=O)C=C[C@]4(C)[C@@]3(F)[C@@H](O)C[C@]2(C)[C@@]1(O)C(=O)CO [Dexamethasone],0.345,0.301,0.236,0.236,0.466,0.472,0.362,0.306,–,–,–,–,–,–,–,–,0.277,0.301,0.26,0.353,0.422,0.466,0.406,0.431,0.415,0.467,0.484,0.498,0.362,0.429,0.417,0.414
O=C(Nc1cccc(Cl)c1)Nc1ncc(CCNc2ncnc3ccsc23)s1,0.0932,0.0546,0.111,0.319,0.16,0.209,0.218,0.355,–,–,–,–,–,–,–,–,0.0766,0.0714,0.202,0.505,0.201,0.317,0.351,0.495,0.463,0.543,0.579,0.666,0.389,0.481,0.511,0.596
CC(=O)O[C@]1(C(C)=O)CC[C@H]2[C@@H]3C=C(C)C4=CC(=O)CC[C@]4(C)[C@H]3CC[C@@]21C [Megestrol Acetate],0.119,0.0962,0.0591,0.00317,0.0742,0.112,0.0515,-0.0501,–,–,–,–,–,–,–,–,0.0333,0.104,0.0868,0.12,0.044,0.137,0.0953,0.163,–,–,–,–,–,–,–,–
Cc1cc(Nc2cc(N3CCN(C)CC3)nc(/C=C/c3ccccc3)n2)n[nH]1,-0.0691,-0.0558,-0.0606,-0.0133,0.102,0.0113,0.0189,0.221,-0.27,-0.286,-0.318,-0.447,-0.354,-0.347,-0.369,-0.539,-0.149,-0.0973,-0.0755,-0.0149,0.048,0.00467,0.0776,0.323,0.336,0.485,0.509,0.521,0.23,0.353,–,–
